Bioassay records deposited in PubChem BioAssay by National Center for Advancing Translational Sciences (NCATS).
An excerpt weighted towards active compounds, which were near 12% of everything screened.
SARS PLP yeast = qHTS of Yeast-based Assay for SARS-CoV PLP; S. cerevisiae expressing SARS-CoV PLpro, growth rescue; Potency, µM (titrated, usually from 32.9 µM), for the others: at the top dose activity, positive = growth rescue, most hits filed as activators; 330,000 tested, 0.19% active; AID 485353, 2010; calls by dose curve; further: 0% is about no effect; nearly all actives have a fitted effect of over 55% in size
Pf growth 48h = Primary qHTS for delayed death inhibitors of the malarial parasite plastid, 48 hour incubation; AID 504832, 2011; P. falciparum luciferase growth in erythrocytes, 48 h; 310,000 tested, 5.9% active; Potency, µM (titrated, usually from 28.7 µM), for inactives: top-dose activity change, negative = inhibition, actives largely listed as inhibitors; further: on the % scale 0 is the no-effect control and ±100 the full control effect
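Firefly luciferase activity from engineered P. falciparum reports growth; inhibitors lower the luminescent signal. Cultures contained 2% hematocrit erythrocytes at 0.1% final parasitemia.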
Sm TGR inh = qHTS Assay for the Inhibitors of Schistosoma Mansoni Peroxiredoxins. 360,000 tested, 3% active. Schistosoma mansoni thioredoxin glutathione reductase (TGR), Q962Y6. purified TGR, DTNB reduction, TNB absorbance 405 nm. Potency, µM (top dose mostly 114 µM), for inactives: at the top dose activity change, negative = inhibition, usual class: inhibitors. AID 485364, 2010; further: on the % scale 0 is the no-effect control and ±100 the full control effect; nearly all actives have a fitted effect of over 60% in size
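TGR 20 nM + NADPH 100 uM (dispensed conc.), cpd preinc 15 min RT; start with NADPH (500 uM addition) then DTNB (15 mM addition). Kinetic TNB absorbance, 405 nm filter. Four-parameter Hill fit across titration.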
Pf growth 96h = Primary qHTS for delayed death inhibitors of the malarial parasite plastid, 96 hour incubation; P. falciparum luciferase reporter growth, 96 h; Potency, µM (series often up to 28.7 µM), for inactives: at the top dose activity change, negative = inhibition, actives largely listed as inhibitors; 320,000 tested, 6.9% active; further: on the % scale 0 is the no-effect control and ±100 the full control effect
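Plates of compound plus infected erythrocytes (2% hematocrit, 0.05% parasitemia final) incubate 96 hours, 37 C, 5% CO2. Detection reagent added; reduced luminescence from the parasites' luciferase reporter flags inhibition.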
* hit, by the source's call; ? = inconclusive; . = no result shown; [ ] = another dose, or the depositor's remark. Unless noted, the call rests on the fitted dose curve; in most records, active means well fitted curve in the direction sought with a large enough effect; inconclusive means small, poorly fitted or top-dose-only effect, or another doubt; inactive means no such curve, though single readings can be large; an effect the other way counts as inactive or inconclusive. Potency means the concentration at half of the fitted maximal effect.

SMILES | SARS PLP yeast | Pf growth 48h | Sm TGR inh | Pf growth 96h
Cc1ccc(NC(=O)C2CCCN(C(=O)c3ccc(Cl)cc3)C2)cc1S(=O)(=O)N1CCOCC1 (stereo unspecified) | 3.6% | ? | 2.5% | 7.38µM*
O=C(Nc1ccccc1C(=O)NCCCN1CCOCC1)c1ccc(F)cc1 | 3.2% | 13.1% | 89.1µM* | 11.0%
COc1ccc(CN(C2CC2)S(=O)(=O)c2ccccc2Br)cc1 | 1.2% | . | . | .
Oc1[nH]c2ccc(Br)cc2c1N=Nc1ccc(C(F)(F)F)cn1 | -6.6% | ? | 1.3% | 9.28µM*
COC(=O)c1c(NC(=O)Cc2ccccc2)sc2c1CCN(C(C)C)C2 | -13.3% | -8.0% | 6.8% | 33.7%
CCOC(=O)c1cn(-c2c(Cl)cccc2Cl)c2cc(Cl)c([N+](=O)[O-])cc2c1=O | 13.3% | 13.1µM* | 0.0% | 8.28µM*
CCn1nc(C)cc1-c1nnc(Sc2ncc([N+](=O)[O-])s2)n1C | -9.8% | 8.2%[0.00184 µM] | 0.282µM* | 0.4%
C[n+]1ccc(C(=O)Nc2ccccc2Cl)cc1 | ? | 20.2% | ? | 13.1µM*
COc1ccc(N(Cc2cccs2)C(=O)COc2ccc(C(C)C)cc2)cc1 | . | . | 3.2% | .
CCOc1cccc2sc(NC(=O)CCS(=O)(=O)c3ccccc3)nc12 | -4.5% | ? | -29.3% | ?
Cc1c(NC(=O)CCCCCN2C(=O)C3C4C=CC(C4)C3C2=O)c(=O)n(-c2ccccc2)n1C (stereo unspecified) | -1.4% | 13.9% | -1.5% | 9.28µM*
COC(=O)C1=CN(Cc2ccc(C)cc2)C=C(C(=O)OC)C1c1ccc(F)c(F)c1 | -4.6% | 6.57µM* | 0.0% | 14.6%
COc1cc(CN(C(=O)COc2ccc(C)c(C)c2)c2ccccn2)cc(OC)c1OC | . | . | 0.4% | .
CC(=O)Nc1nonc1-n1nnc(C(=O)NCc2ccccc2)c1C | 3.1% | -28.1% | 7.0% | 2.33µM*
CCOC(=O)c1c(-c2ccc(C)o2)csc1NC(=O)COC(=O)c1cccs1 | -22.2% | ? | 14.1µM* | -39.0%
Cc1ccc(NC(=O)CC2SC(=NC3CCCCC3)NC2=O)cc1 (stereo unspecified) | 1.6% | ? | 50.1µM* | -100.8%
CCOc1ccc(/C=C/C(=O)Nc2ccc(OC)cc2[N+](=O)[O-])cc1 | 3.8% | 20.6% | -13.2% | ?
COC(=O)C1=C(C)N(Cc2ccccc2)C(=O)/C1=C\c1ccco1 | -1.1% | -23.5% | 8.91µM* | -6.6%
COc1cc(C2CC(=O)Nc3c2c(C)nn3-c2nncc(-c3ccccc3)n2)cc(OC)c1OC (stereo unspecified) | . | . | -2.9% | .
O=C(Nc1ccc2c(c1)oc1ccccc12)c1ccncc1 | -14.5% | 30.3% | 8.9% | ?
CCOC(=O)N1CCC(n2c(SCC(=O)Nc3ccccc3OC)nc3ccccc3c2=O)CC1 | 0.1% | 10.4µM* | 11.3% | -4.0%
O=C(c1ccc(CS(=O)(=O)c2ccccc2)o1)N1CCOCC1 | 4.2% | . | 39.8µM* | 11.7µM*
Cc1ccccc1CNC(=O)c1cnc2sc(N3CCOCC3)nn2c1=O | . | . | 2.4% | .
COc1cc2c(C(=O)NCc3ccccn3)cn(CC(C)C)c(=O)c2cc1OC | -0.4% | -8.6% | 2.8% | 13.1µM*
CCC1CCc2sc(C(=O)NCc3ccccn3)cc2C1 (stereo unspecified) | -4.5% | -15.5% | -1.5% | ?
SMILES | SARS PLP yeast | Pf growth 48h | Sm TGR inh | Pf growth 96h
O=C(CN1CCN(c2ccc(F)cc2)CC1)N(C1CCCC1)C1CCS(=O)(=O)C1 (stereo unspecified) | -8.9% | -16.7% | -6.0% | -23.1%
CCC(=O)Nc1nnc2n1CCS2 | . | . | -0.1% | .
O=c1ccc2cc(S(=O)(=O)NCc3ccc(Cl)cc3)ccc2[nH]1 | . | . | 21.5% | .
Cc1ccc2c(CC(=O)Nc3c(C(=O)c4ccc(F)cc4)oc4ccccc34)coc2c1C | . | . | -3.6% | .
COCCn1c(C)c(C)c(S(=O)(=O)c2ccccc2)c1N | -0.7% | -17.4%[0.00184 µM] | 1µM* | 10.2%
Fc1cccc(CN2CCN(Cc3nc(CCc4ccccc4)no3)CC2)c1 | -0.1% | 34.8% | 4.6% | 10.4µM*
CC1(C)CC(=O)C=C(OC(=O)c2ccc(Cl)cc2)C1 | 10.2% | 29.0% | 14.1µM* | 17.0%
O=C(/C=C/c1ccc(-c2ccccc2[N+](=O)[O-])o1)c1ccccc1 | -29.3% | -1.3% | ? | -19.8%
